# Assay results taken from ChEMBL document CHEMBL3433997, “St. Jude Leishmania screening dataset” (2016).
# Columns and labels:
# Type in all cases: functional
# [1] = molecular target: Solute carrier family 2, facilitated glucose transporter member 1 (Homo sapiens) (UniProt P11166); experiment: ST_JUDE_LEISH: Cytotoxicity at 2uM final concentration against transgenic Leishmania Mexicana promastigotes LmGLUT1 that are glucose transport deficient and complemented with the human glucose transporter GLUT1. Activity is measured by DNA content using SYBR green in vitro
# [2] = molecular target: Hexose transporter 1 (Plasmodium falciparum) (UniProt O97467); experiment: ST_JUDE_LEISH: Cytotoxicity at 2uM final concentration against transgenic Leishmania Mexicana promastigotes LmPfHT that are glucose transport deficient and complemented with the Plasmodium falciparum hexose transporter. Activity is measured by DNA content using SYBR green in vitro
# [3] = molecular target: Glucose transporter (Leishmania mexicana) (UniProt O61059); experiment: ST_JUDE_LEISH: Cytotoxicity at 2uM final concentration against transgenic Leishmania Mexicana promastigotes LmGT2 that are glucose transport deficient and complemented with the L. Mexicana glucose transporter 2. Activity is measured by DNA content using SYBR green in vitro
# Chain of Solute carrier family 2, facilitated glucose transporter member 1 (Homo sapiens) (P11166 whole entry): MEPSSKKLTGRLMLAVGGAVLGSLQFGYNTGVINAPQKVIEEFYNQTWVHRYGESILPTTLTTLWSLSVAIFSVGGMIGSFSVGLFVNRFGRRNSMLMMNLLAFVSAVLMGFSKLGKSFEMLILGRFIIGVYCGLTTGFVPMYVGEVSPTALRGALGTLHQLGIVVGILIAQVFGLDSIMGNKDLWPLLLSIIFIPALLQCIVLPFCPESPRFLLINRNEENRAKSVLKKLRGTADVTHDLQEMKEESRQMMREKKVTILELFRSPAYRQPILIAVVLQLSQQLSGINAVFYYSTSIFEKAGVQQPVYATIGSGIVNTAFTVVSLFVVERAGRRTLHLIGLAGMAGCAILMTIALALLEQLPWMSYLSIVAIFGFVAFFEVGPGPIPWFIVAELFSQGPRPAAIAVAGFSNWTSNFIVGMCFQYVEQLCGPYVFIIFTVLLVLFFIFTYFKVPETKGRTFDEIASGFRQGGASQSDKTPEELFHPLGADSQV
SMILES,inhibition [1],inhibition [2],inhibition [3]
CC1(C)N=C(N)N=C(Nc2ccc(Cl)cc2)N1,14.5%,14.3%,11.4%
Cc1cccc(N2CCN(C3CCC(NC(=O)c4cc5ccccc5[nH]4)CC3)CC2)c1C (stereo not drawn),2.31%,1.82%,1.43%
CC(C)(C)NCCN(Cc1ccc(-c2ccc(C(F)(F)F)cc2)cc1)C(=O)Cn1c(CCc2cccc(F)c2F)nc(=O)c2ccccc21,3%,5%,1.15%
O=C(/C=C/c1ccc(C(F)(F)F)cc1)NCCCCCN1CCCN(C(=O)Nc2ccc(Cl)c(Cl)c2)CC1,-0.66%,-0.09%,-0.19%
c1ccc(-c2nc(Nc3ccncc3)sc2-c2ccccc2)cc1,4.18%,4.94%,1.21%
CCCCN(CCCC)CCCN(CCCN(CCCC)CCCC)c1cc(C)nc(Nc2ccc3cc(Br)ccc3c2)n1,12%,10.1%,6.68%
CN(C)c1ccc(C2c3[nH]cnc3CCN2C(=O)Nc2cccc([N+](=O)[O-])c2)cc1 (stereo not drawn),7.55%,8.52%,1.43%
CCc1c(C)nc(-n2nc(C)cc2NC(=O)C2c3ccccc3Oc3ccccc32)[nH]c1=O,-0.64%,-0.55%,3.35%
CC1CN(c2cc(=O)n(Cc3cccc(NC(=O)Nc4ccc(-c5ccccc5)cc4)c3)cn2)CC(C)N1 (stereo not drawn),1.17%,2.06%,-1.85%
Cc1ccc(-c2nc(N3CCN(C(=O)c4ccco4)CC3)c3ccc(Cl)cc3n2)cc1,1.17%,2.21%,2.34%
COc1ccc([N+](=O)[O-])cc1N(Cc1ccccc1-c1ccccc1)S(=O)(=O)c1ccc(C(F)(F)F)cc1[N+](=O)[O-],8.36%,5.46%,-1.25%
COCCNCc1ccc(-c2ccc3c(Nc4ccc(Cl)cc4F)ccnc3c2)o1,2.75%,2.3%,4.33%
CCN(CCCN1CCCCC1)c1cc(C)nc(Nc2ccc(C)cc2Br)n1,4.17%,4.38%,4.15%
O=C(Nc1ccc(Br)cc1)Nc1ccc(Cn2ncc(N3CCCNCC3)c(Cl)c2=O)cc1,-2.08%,0.01%,2.81%
COc1ccccc1CCNc1nc(C)cc(N[C@@H](CC(C)C)C(=O)NCc2cccc(F)c2)n1,9.56%,8.52%,8.86%
O=C(/C=C/c1ccc(Cl)c(Cl)c1)NCCCCCN1CCCN(C(=O)Nc2ccc(Cl)c(Cl)c2)CC1,-0.96%,-0.4%,-0.85%

SMILES,inhibition [1],inhibition [2],inhibition [3]
Cc1c(C(=O)Nc2cc(Sc3ccc(F)cc3)cc([N+](=O)[O-])c2)sc2ncn(Cc3ccccc3F)c(=O)c12,9.44%,9.11%,8.4%
CCOC(=O)c1nc2ccc(SC3CCCCC3)cn2c1Br,1.75%,0.06%,5.65%
COc1ccccc1Oc1c(N(C)S(=O)(=O)c2ccc(C(C)C)cc2)nc(C(F)(F)F)nc1N(C)S(=O)(=O)c1ccc(C(C)C)cc1,0.63%,1.97%,1%
COc1ccc2nccc([C@@H](O)CN3CCC(NCc4cc5cccnc5[nH]4)CC3)c2n1,15.5%,14.9%,3.26%
CC(=O)Nc1ccc(NC(=O)c2cc(-c3ccc(C)cc3O)n[nH]2)cc1,-0.23%,7.7%,0.4%
Cc1cccc2nc(-c3ccc(-c4ccc(CN5CCCC5CN)cc4)cc3)[nH]c12 (stereo not drawn),6.95%,6.96%,4.26%
Cc1cc(NC(=O)Nc2ccc(C#N)cc2)c2ccccc2n1,1.79%,4.35%,0.95%
CN1CCN(Cc2cc3cc(NC(=O)/C=C/c4cccc(Cl)c4)ccc3s2)CC1,0.65%,0.04%,-0.14%
COc1cc(NC(=O)C(c2ccc(Cl)cc2)C(C)C)cc(OC)c1 (stereo not drawn),2.88%,2.55%,1.33%
Cc1cc(N(C)C2CCN(CC3CCCCC3)C2)nc(Nc2ccc(Br)cc2)n1 (stereo not drawn),2.84%,4.85%,2.06%
O=[N+]([O-])c1ccc(Nc2nc(N/N=C/c3cccc(O)c3)nc(N3CCCC3)n2)cc1,3.46%,3.1%,1.31%
CC[C@H](C)CNC(=O)c1ccc(-c2cccc(CN3CCC(N4CCCC4)CC3)c2)nc1,0.61%,0.29%,0.34%
CCN(C)c1cc(C(=O)N[C@@H](Cc2ccccc2)[C@H](O)CNC(C)(C)c2cccc(OC)c2)cc(N2CCCC2=O)c1,1.69%,0.79%,4.41%
COc1ccccc1N=C1SC(=Cc2cn(CC(=O)N3CCCc4ccccc43)c3ccccc23)C(=O)N1C1CCCCC1,2.84%,0.47%,-1.37%
O=C(NCc1cccc(OC(F)(F)F)c1)c1cnc2c(c1)nc(-c1c[nH]c(-c3ccccc3)n1)n2CCc1c[nH]cn1,2.3%,2.34%,-2.01%
